# Measurements taken from PubChem BioAssay.
# The source made the active and inactive calls.
# Legend:
# [1] = test system: Human papillomavirus type 1a protein E7 (residues 44-93); assay: small molecules binding HPV E7 44-93 – biochemical, small-molecule microarray, residues 44-93, 635 nm fluorescence, primary screen (AID 1108); conditions: fluorescence 635 nm, higher = more signal;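 further: E7 fragment applied at 1 µg/mL in TBST for 1 h at 4 C; score combines spot fluorescence with its signal to noise ratio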
# [2] = hepatitis C replication reporter changes, two-sided – Huh7 cells, luciferase reporter, HCV replication inhibitor project, primary screen (AID 1109); conditions: Huh7 HCV replicon luciferase reporter, 48 h; higher = more signal;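 further: huh7 hepatoma cells harbouring a luciferase neomycin HCV replicon reporter; luciferase luminescence as measure of HCV replicon replication; test concentration not given here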
# [3] = target: Left-right determination factor 2 (Homo sapiens) (UniProt O00292); assay: small molecules binding LEFTY2 protein – biochemical, small-molecule microarray, 635 nm fluorescence scan, primary screen (AID 1110); conditions: higher = more signal
# Left-right determination factor 2 (Homo sapiens), sequence (O00292 whole entry, looked up): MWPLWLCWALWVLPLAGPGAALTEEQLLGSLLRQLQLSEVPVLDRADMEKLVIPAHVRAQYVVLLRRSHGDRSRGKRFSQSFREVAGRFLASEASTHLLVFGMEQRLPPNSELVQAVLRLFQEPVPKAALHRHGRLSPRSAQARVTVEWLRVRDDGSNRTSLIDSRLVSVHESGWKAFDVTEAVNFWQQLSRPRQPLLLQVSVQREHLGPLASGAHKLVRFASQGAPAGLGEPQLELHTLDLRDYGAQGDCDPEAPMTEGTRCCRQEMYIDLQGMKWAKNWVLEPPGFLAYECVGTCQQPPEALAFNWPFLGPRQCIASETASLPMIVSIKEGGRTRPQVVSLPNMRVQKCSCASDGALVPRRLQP
# [4] = target: Calmodulin-1 (Homo sapiens) (UniProt P0DP23); assay: small molecules binding calmodulin-1 with EGTA – biochemical, small-molecule microarray, Cy5-labelled CALM1, profiling panel (AID 1111); conditions: Cy5-CALM1 binding fluorescence, higher = more signal;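 further: labelled calmodulin applied in Tris saline Tween buffer holding calcium plus EGTA and DTT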
# [5] = target: Calmodulin-1 (Homo sapiens) (UniProt P0DP23); assay: small molecules binding Ca-loaded calmodulin-1 – biochemical, small-molecule microarray, Cy5-labelled CALM1, plus calcium, artefact control for SMM control-protein annotation, profiling panel (AID 1112); conditions: Cy5-CALM1 binding fluorescence, higher = more signal;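 further: score merges spot fluorescence with signal to noise from triplicate slides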
# [6] = probe aWnt5a binding to arrayed compounds – biochemical, biotinylated probe, 635/667 nm fluorescence, primary screen (AID 1113); conditions: small-molecule microarray, higher = more signal;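 further: score merges 667 nm fluorescence intensity with signal-to-noise per printed feature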
# [7] = probe aShh binding to arrayed compounds – biochemical, biotinylated probe, 635/667 nm fluorescence, primary screen (AID 1114); conditions: small-molecule microarray, higher = more signal;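 further: probe is biotin-labelled aShh protein from a stem cell growth factor screen; measures binding of labelled protein to compounds printed on the slide; score merges feature fluorescence at 667 nm with signal-to-noise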
# [8] = probe aNog binding to arrayed compounds – biochemical, biotinylated probe, 635/667 nm fluorescence, primary screen (AID 1115); conditions: small-molecule microarray, higher = more signal;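 further: probe is biotinylated aNog protein used at 0.15 µg/mL for 1 h at 4 C; z-score combines 667 nm fluorescence of each spot with its signal to noise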
# [9] = target: Torsin-1A-interacting protein 1 (Homo sapiens) (UniProt Q5JTV8); assay: compound microarray binding of lysate hLAP1 – cell lysate, small-molecule microarray, COS7 lysate, 635/667 nm fluorescence, primary screen (AID 1116); conditions: 635 nm fluorescence, higher = more signal
# Torsin-1A-interacting protein 1 (Homo sapiens), sequence (Q5JTV8 whole entry, looked up): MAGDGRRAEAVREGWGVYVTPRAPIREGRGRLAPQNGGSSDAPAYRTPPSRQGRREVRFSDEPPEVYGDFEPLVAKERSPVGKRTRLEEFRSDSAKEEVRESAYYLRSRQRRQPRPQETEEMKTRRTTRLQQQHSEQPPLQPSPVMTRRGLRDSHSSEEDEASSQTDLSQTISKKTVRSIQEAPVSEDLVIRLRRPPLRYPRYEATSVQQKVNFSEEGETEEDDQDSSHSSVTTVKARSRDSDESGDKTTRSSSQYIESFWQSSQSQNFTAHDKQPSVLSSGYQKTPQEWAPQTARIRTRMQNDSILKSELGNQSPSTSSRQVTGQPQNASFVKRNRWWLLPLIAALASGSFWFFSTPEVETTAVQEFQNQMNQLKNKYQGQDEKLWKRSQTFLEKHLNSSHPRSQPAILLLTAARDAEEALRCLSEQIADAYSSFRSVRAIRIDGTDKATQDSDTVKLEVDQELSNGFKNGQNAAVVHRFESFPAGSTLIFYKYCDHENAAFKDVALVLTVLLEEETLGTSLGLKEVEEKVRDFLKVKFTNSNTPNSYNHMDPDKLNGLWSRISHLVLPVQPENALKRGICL
# [10] = target: Alpha-bungarotoxin (Bungarus multicinctus) (UniProt P60615); assay: compounds binding labelled alpha-BTX control protein – biochemical, small-molecule microarray, Alexa647 label, 635/667 nm fluorescence, artefact control for SMM control protein annotation, profiling panel (AID 1117); conditions: alpha-BTX-A647 binding fluorescence, higher = more signal
# Alpha-bungarotoxin (Bungarus multicinctus), sequence (P60615 whole entry, looked up): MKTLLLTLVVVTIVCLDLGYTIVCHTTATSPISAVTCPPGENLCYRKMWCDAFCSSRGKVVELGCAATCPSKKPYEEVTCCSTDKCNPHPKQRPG
# [11] = target: Albumin (Bos taurus) (UniProt P02769); assay: compounds binding labelled BSA control protein – biochemical, small-molecule microarray, Alexa647 label, 635/667 nm fluorescence, artefact control for SMM control protein annotation, profiling panel (AID 1118); conditions: BSA-A647 binding, fluorescence 635 nm, higher = more signal;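 further: score merges 667 nm emission intensity and signal-to-noise per printed compound spot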
# Albumin (Bos taurus), sequence (P02769 whole entry, looked up): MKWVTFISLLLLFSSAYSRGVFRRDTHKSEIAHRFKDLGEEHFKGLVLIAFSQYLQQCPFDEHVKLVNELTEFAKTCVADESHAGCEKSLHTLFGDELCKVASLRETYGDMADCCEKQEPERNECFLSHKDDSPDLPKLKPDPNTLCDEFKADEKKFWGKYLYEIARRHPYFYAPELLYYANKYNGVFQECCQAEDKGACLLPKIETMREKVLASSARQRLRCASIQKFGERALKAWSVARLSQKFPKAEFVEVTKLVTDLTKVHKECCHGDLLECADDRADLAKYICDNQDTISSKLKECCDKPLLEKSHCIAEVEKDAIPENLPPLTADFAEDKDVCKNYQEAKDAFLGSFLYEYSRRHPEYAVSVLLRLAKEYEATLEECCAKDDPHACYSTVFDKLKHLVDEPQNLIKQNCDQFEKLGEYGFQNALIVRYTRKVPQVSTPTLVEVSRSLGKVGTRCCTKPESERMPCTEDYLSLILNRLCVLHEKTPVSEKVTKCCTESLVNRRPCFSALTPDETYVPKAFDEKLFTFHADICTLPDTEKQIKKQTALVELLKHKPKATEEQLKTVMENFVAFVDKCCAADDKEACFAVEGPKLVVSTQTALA
# [12] = probe aXIP binding to arrayed compounds – biochemical, NeuroSMM set, 635/667 nm fluorescence, primary screen (AID 1119); conditions: small-molecule microarray, higher = more signal, called active from +8 up or from −8 down;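 further: probe is the protein aXip251-270 applied at 1 µg/mL to compound-printed slides; binding of probe to printed compounds measured as 667 nm fluorescence plus signal to noise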
# [13] = probe aNOTCH3 binding on compound microarray – biochemical, small-molecule microarray, 635/667 nm fluorescence, primary screen (AID 1120); conditions: higher = more signal;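 further: probe is a biotin-tagged antibody raised against NOTCH3 rather than NOTCH3 protein; score merges spot fluorescence near 667 nm with spot signal to noise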
# [14] = probe aNOTCH2 binding on compound microarray – biochemical, small-molecule microarray, 635/667 nm fluorescence, primary screen (AID 1121); conditions: higher = more signal;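 further: score merges feature fluorescence read at 667 nm with its signal to noise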
# [15] = target: Carbonic anhydrase 2 (Homo sapiens) (UniProt P00918); assay: compounds binding carbonic anhydrase 2 – biochemical, small-molecule microarray, Alexa647-labelled CAII, profiling panel (AID 1122); conditions: CAII-A647 binding fluorescence, higher = more signal
# [16] = COS7 lysate on small-molecule microarray, probe aHis, 635 nm (AID 1123); conditions: COS7 cell lysate, fluorescence, higher = more signal;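 further: z-score combines 667nm fluorescence intensity with signal-to-noise per printed compound spot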
# [17] = probe aLAP1 signal on lysate-treated microarray – cell lysate, small-molecule microarray, COS7 lysate, primary screen (AID 1124); conditions: probe aLAP1, fluorescence, higher = more signal;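 further: lysate comes from COS7 cells expressing LAP1 and is applied at 0.3 µg/mL; score merges spot fluorescence near 667 nm with signal-to-noise over triplicate slides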
# [18] = test system: Sam68 (KHDRBS1); assay: compounds binding KHDRBS1 protein – biochemical, small-molecule microarray, 635 nm fluorescence, primary screen (AID 1125); conditions: higher = more signal;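 further: score merges 667 nm channel intensity with signal to noise over triplicate slides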
# [19] = test system: Chordin-like protein 2 (CHRDL2); assay: compounds binding chordin-like 2 – biochemical, small-molecule microarray, 635 nm fluorescence, primary screen (AID 1126); conditions: fluorescence 635 nm, higher = more signal;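 further: printed compound slides probed with Chrdl2 protein at 4 µg/mL for 1 h at 4 C; score merges 667 nm emission intensity with signal to noise over three replicate slides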
# [20] = target: Concanavalin-A (Canavalia ensiformis) (UniProt P02866); assay: compounds binding concanavalin A lectin – biochemical, small-molecule microarray, Alexa647 label, 635 nm, artefact control for SMM control protein annotation, primary screen (AID 1127); conditions: ConA-A647 binding fluorescence, higher = more signal;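 further: z combines 667 nm emission intensity with signal-to-noise across three replicate slides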
# Concanavalin-A (Canavalia ensiformis), sequence (P02866 whole entry, looked up): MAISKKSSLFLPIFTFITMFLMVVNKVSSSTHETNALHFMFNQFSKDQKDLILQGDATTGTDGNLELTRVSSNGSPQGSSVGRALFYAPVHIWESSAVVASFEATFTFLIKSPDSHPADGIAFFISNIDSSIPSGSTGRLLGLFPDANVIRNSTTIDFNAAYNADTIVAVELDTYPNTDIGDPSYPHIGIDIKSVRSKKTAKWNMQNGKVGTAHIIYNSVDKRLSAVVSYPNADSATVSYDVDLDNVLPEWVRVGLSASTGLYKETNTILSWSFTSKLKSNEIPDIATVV
SMILES,composite z-score [1],z-score [2],composite z-score [3],composite z-score [4],composite z-score [5],composite z-score [6],composite z-score [7],composite z-score [8],composite z-score [9],composite z-score [10],composite z-score [11],composite Z-score [12],composite z-score [13],composite z-score [14],composite z-score [15],composite z-score [16],composite z-score [17],composite z-score [18],composite z-score [19],composite z-score [20]
CO[C@H]1O[C@H](CO)[C@@H](OC(=O)Nc2ccc(C(F)(F)F)cc2)[C@H](OC(=O)Nc2ccccc2-c2ccccc2)[C@@H]1OC(=O)Nc1ccccc1-c1ccccc1,1.3,-2.79,0.523,2.2,0.383,0.0181,0.199,0.977,1.47,2.18,0.816,0.0336 (inactive),0.387,-0.0496,0.647,2.21,0.818,1.29,0.102,1.15
COC(=O)[C@@]1(Cc2ccc(F)cc2)[C@H]2c3cc(C(=O)N(C)C)n(CCO)c3C[C@H]2CN1C(=O)c1ccccc1,-0.0095,-0.896,-0.388,0.987,0.322,-0.0271,0.494,1.33,1.47,-0.148,1.13,-0.551 (inactive),-0.0448,0.0746,0.861,1.97,1.21,-0.206,-0.437,-0.0249
COCCn1c(C(=O)N2CCCC2)cc2c1C[C@H]1CN(C(=O)c3ccccc3)[C@@](Cc3ccccc3)(C(=O)OC)[C@@H]21,1.51,-0.976,0.222,1.89,0.808,0.869,1.3,2.73,1.12,0.253,1.03,0.239 (inactive),0.676,0.6,0.676,3.14,0.403,1.29,-0.133,1.11
C=CCC(OC(C)=O)[C@@H]1[C@@H](N(Cc2ccc(-c3ccccc3)cc2)C(=O)c2ccc(-c3ccccc3)cc2)c2cc(OCCCO)ccc2N1C(=O)c1ccc2ccccc2n1 (stereo not given in full),0.0942,-0.0356,0.108,0.19,0.531,-0.184,-0.214,-0.335,0.276,-0.282,-0.211,-0.314 (inactive),0.195,-0.12,-0.0785,-0.137,0.504,0.504,0.169,-0.309
CO[C@H]1O[C@H](CO)[C@@H](OC(=O)Nc2ccc3c(c2)OCO3)[C@@H]2OC(=O)[C@@H](Cc3ccccc3)C/C=C/C[C@H](Cc3ccccc3)C(=O)O[C@@H]12,1.37,-2.54,0.0694,0.929,-0.728,0.0533,0.149,1.09,0.0909,0.732,-0.052,0.883 (inactive),0.274,0.0318,0.552,0.859,0.48,0.943,0.455,0.921
C=C(CCCC)C(=O)CC[C@H](OC(C)=O)c1ccccc1OCCO,-0.0354,-3.4,0.549,-0.592,-1.13,-0.0182,0.0121,-0.234,0.173,-0.106,0.326,0.7 (inactive),0.156,-0.0242,0.113,0.0794,0.277,0.368,0.544,-0.0099
